Screening results: PubChem, National Center for Advancing Translational Sciences (NCATS)
Compounds with a hit are over-represented: about 7.5% of the library has one in this group of screens.
FLuc counter: qHTS profiling assay for firefly luciferase inhibitor/activator using purifed enzyme and Km concentrations of substrates (counterscreen for miR-21 project). Luciferin 4-monooxygenase (Photinus pyralis), P08659. purified FLuc, Km substrates, luminescence inhibition. Potency, µM (highest dose often 57.5 µM), for inactives: top-dose activity change, negative = inhibition, actives largely listed as inhibitors. 360,000 tested, 6.9% active. AID 588342, 2011;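 further: plate controls were vehicle for no effect and reference inhibitor for full effect; nearly all actives have a fitted effect of over 55% in size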
Target sequence (P08659 whole entry, looked up): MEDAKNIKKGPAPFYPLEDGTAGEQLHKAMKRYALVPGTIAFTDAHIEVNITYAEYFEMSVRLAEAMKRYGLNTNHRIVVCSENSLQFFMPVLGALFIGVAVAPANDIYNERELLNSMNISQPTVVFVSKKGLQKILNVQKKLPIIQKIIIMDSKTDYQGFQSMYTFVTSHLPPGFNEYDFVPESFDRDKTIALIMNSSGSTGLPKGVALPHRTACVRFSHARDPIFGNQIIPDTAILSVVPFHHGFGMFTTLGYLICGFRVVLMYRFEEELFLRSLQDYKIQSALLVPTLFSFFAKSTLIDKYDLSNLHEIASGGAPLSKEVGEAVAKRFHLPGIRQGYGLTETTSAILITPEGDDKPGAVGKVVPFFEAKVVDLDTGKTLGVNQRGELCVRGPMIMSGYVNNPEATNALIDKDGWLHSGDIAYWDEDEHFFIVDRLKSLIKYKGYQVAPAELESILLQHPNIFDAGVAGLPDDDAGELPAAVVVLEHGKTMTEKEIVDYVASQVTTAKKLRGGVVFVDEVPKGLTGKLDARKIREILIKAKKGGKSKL
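Purified P. pyralis luciferase (10nM final) with 10uM D-luciferin and 10uM ATP (Km levels) in 50mM Tris acetate pH 7.5, 10mM Mg acetate, 0.01% Tween-20, 0.05% BSA; qHTS 6-point titration, ~60 µM downward; luminescence read.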
Rab9 prom act: qHTS Assay for Rab9 Promoter Activators. Potency, µM (highest dose often 9.22 µM), inactives show at the top dose activation, negative = inhibition, usual class: activators. 320,000 tested, 2.8% active. Huh7 Rab9 promoter-luciferase reporter, luminescence, 24 h; further: % of control where 0% means no effect; nearly all actives have a fitted effect of over 60% in size
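Luminescence read-out: Huh7 cells stably expressing Rab9-luciferase, treated 24 h with compound at 37 °C, then lysed with luciferase reagent for 10 min at ambient before reading.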
NPC1 prom act: qHTS Assay for NPC1 Promoter Activators; Huh7 NPC1 promoter luciferase reporter, 24 h; Potency, µM (highest dose often 9.22 µM), for the others: at the highest dose activation, most hits filed as activators; 320,000 tested, 2.4% active; AID 485313, 2010; further: % of control where 0% means no effect; nearly all actives have a fitted effect of over 60% in size
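Readout is luciferase luminescence, reflecting NPC1 promoter activation in stably transfected Huh7 cells after 24 h compound exposure at 37 °C in reduced-serum medium with 10% FBS.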
SMN2 splice up: qHTS Assay for Enhancers of SMN2 Splice Variant Expression; HEK293 SMN2-luciferase splicing reporter, luminescence, 30-36 h; Potency, µM (series often up to 46.1 µM), without a hit: at the highest dose activity change, positive = activation, actives largely listed as activators; 210,000 tested, 2.8% active; further: % of control where 0% means no effect; nearly all actives have a fitted effect of over 55% in size
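HEK293 cells carry an SMN2 minigene-luciferase reporter in which exon 7 inclusion puts luciferase in frame. Cells were seeded at 2000 cells/well, attached for 10-12 hours, then exposed to compounds for 30-36 hours at 37C before ONE-Glo luminescence.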
ELG1 genotox: qHTS screen for small molecules that induce genotoxicity in human embryonic kidney (HEK293T) cells expressing luciferase-tagged ELG1. HEK293T ELG1-luciferase reporter, luminescence, 16 h. Potency, µM (highest dose often 46 µM), for inactives: at the highest dose activity change, positive = activation, most hits filed as activators. 330,000 tested, 1.3% active. AID 504466, 2011; further: % of control where 0% means no effect; nearly all actives have a fitted effect of over 60% in size
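16 hr compound incubation (37 °C, 5% CO2) of HEK293T cells carrying luciferase-tagged ELG1; luciferase then measured by ONE-Glo luminescence after 30 min at RT.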
Numbers without * were called inactive. The call rests on the fitted dose curve; in most records, active means well fitted curve in the direction sought with a large enough effect; inconclusive means small, poorly fitted or top-dose-only effect, or another doubt; inactive means no such curve, though single readings can be large; an effect the other way counts as inactive or inconclusive. Potency means the concentration at half of the fitted maximal effect.

How did COc1ccc(Nc2nc3ccc(OC)cc3s2)cc1 do in these assays?
FLuc counter: 10.7µM*; Rab9 prom act: 2.24µM*; NPC1 prom act: inconclusive; SMN2 splice up: 12.6µM*; ELG1 genotox: inconclusive

How did Cc1cc(=S)n(-c2ccccc2)n1C do in these assays?
FLuc counter: 8.3%; Rab9 prom act: 25.2%; NPC1 prom act: 17.5%; SMN2 splice up: -16.6%; ELG1 genotox: 16.4µM*

What do the screens show for `Cc1cccc2c1OCC/C2=N\NC(=O)COc1ccccc1Cl`?
FLuc counter: 3.79µM*; Rab9 prom act: 3.16µM*; NPC1 prom act: 2.24µM*; SMN2 splice up: 22.2%; ELG1 genotox: inconclusive

What do the screens show for `Cc1ccc(-c2nnn(CC(=O)N(Cc3cccs3)C(C(=O)NC3CCCC3)c3ccncc3)n2)cc1` (centres undefined)?
FLuc counter: -0.5%; Rab9 prom act: -5.5%; NPC1 prom act: -2.6%; SMN2 splice up: -23.6%; ELG1 genotox: 4.5%

How did O=C(O)CCOc1ccc2c(c1)OCCO2 do in these assays?
FLuc counter: -2.7%; Rab9 prom act: 1.2%; NPC1 prom act: -1.0%; SMN2 splice up: 7.4%; ELG1 genotox: 2.9%

Results for O=C(N/N=C/c1cn(-c2cccs2)nc1-c1ccccc1)c1ccc(O)cc1 ?
FLuc counter: 4.26µM*; Rab9 prom act: 3.6%; NPC1 prom act: 7.0%; SMN2 splice up: inconclusive; ELG1 genotox: -19.1%

How did CCCOc1ccc(OC(=O)c2ccc(-c3ccc(CCC)cn3)cc2)cc1 do in these assays?
FLuc counter: -0.1%; SMN2 splice up: -54.3%

What do the screens show for `O=C(NCc1ccccc1F)C1CCN(C(=O)NCc2ccccc2)CC1`?
FLuc counter: 4.0%; Rab9 prom act: 4.0%; NPC1 prom act: 9.2%; SMN2 splice up: 5.0%; ELG1 genotox: 2.5%

How did C/C(=N\NC(=O)c1ccncc1)c1cc2ccccc2o1 do in these assays?
FLuc counter: -8.6%; Rab9 prom act: -2.6%; NPC1 prom act: -0.6%; SMN2 splice up: 15.1%; ELG1 genotox: -5.4%

How did O=C(COC(=O)c1ccc2c(=O)n3c(nc2c1)CCC3)Nc1ccccc1F do in these assays?
FLuc counter: 0.8%; Rab9 prom act: -6.3%; NPC1 prom act: -3.7%; SMN2 splice up: -1.6%; ELG1 genotox: -0.8%

Results for O=c1c2[nH]c3ccccc3c2nc2n1CCS2 ?
FLuc counter: -12.8%; Rab9 prom act: 3.1%; NPC1 prom act: -2.1%; SMN2 splice up: 24.7%; ELG1 genotox: 13.1%

Results for Cc1ccc(C(=O)N/N=C/c2cc(Br)ccc2O)cn1 ?
FLuc counter: 13.5µM*; Rab9 prom act: -35.2%; NPC1 prom act: -29.3%; ELG1 genotox: 11.4%

What do the screens show for `C/C(=N\Nc1ccccc1)c1cccc(N)c1`?
FLuc counter: 21.3µM*; Rab9 prom act: inconclusive; NPC1 prom act: 21.9%; ELG1 genotox: inconclusive

Results for CC(C)c1ccc(NC(=O)c2snc3ccc(Cl)cc23)cc1 ?
FLuc counter: 7.57µM*; Rab9 prom act: 2.24µM*; NPC1 prom act: 2.51µM*; SMN2 splice up: 14.1µM*; ELG1 genotox: inconclusive

What do the screens show for `COc1ccc(/C=C/C(=O)NCCN=C2NS(=O)(=O)c3ccccc32)cc1`?
FLuc counter: 15.1µM*; Rab9 prom act: -9.5%; NPC1 prom act: -1.6%; SMN2 splice up: 7.9%; ELG1 genotox: -4.7%

Results for Cc1nc(SCc2ccccc2F)c2cnn(-c3ccccc3)c2n1 ?
FLuc counter: inconclusive; Rab9 prom act: inconclusive; NPC1 prom act: 7.4%; SMN2 splice up: 35.5µM*; ELG1 genotox: 8.7%

How did COc1ccc(N2CCOCC2)c(NC(=O)c2ccc3c(c2)OCO3)c1 do in these assays?
FLuc counter: -15.3%; Rab9 prom act: -1.3%; NPC1 prom act: -2.3%; ELG1 genotox: 6.5%

How did CC(C)S(=O)(=O)c1nsc2nc(=O)c(/C=C3\C=Nc4ccccc43)c(N)n12 do in these assays?
FLuc counter: inconclusive; Rab9 prom act: -2.2%; NPC1 prom act: -1.2%; SMN2 splice up: 7.0%; ELG1 genotox: 0.0%
